The values that follow come from PubChem BioAssay (NCI).

Among the test systems are NCI-H23 lung; NCI-H226 lung; NCI-H322M lung; HOP-62 NSCLC; NCI-H460 lung; HOP-92 NSCLC; NCI-H522 lung; A549/ATCC NSCLC; 786-0 renal; COLO 205 colon; DU-145 prostate; K-562 leukemia; MALME-3M melanoma; MDA-MB-231 breast; RXF 393 renal; SF-268 CNS; SF-295 CNS; SF-539 CNS; UACC-257 melanoma; M14 melanoma.
Assay in all cases: NCI-60 one-dose screen, 48 h (100 = growth as untreated, 0 = no growth, -100 = all killed)
Details in all cases: 10 µM unless noted

The panel holds about 83,000 compounds, 20% with a hit somewhere; the sample as a whole holds those more often.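 Single-dose data. Exposure time 48 hours. Values below 10 considered active.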 Values without a mark were called inactive. Activity calls are given as the source filed them.

Consider `C#C[C@]1(O)CC[C@H]2[C@@H]3CC=C4c5nc(Nc6ccccn6)sc5CC[C@]4(C)[C@H]3CC[C@@]21C`, for which the growth is 34.7% with NCI-H23 lung; 38.1% with NCI-H226 lung; 35.8% in the test on NCI-H322M lung; -10.4% (active) in the test on HOP-62 NSCLC; 4.83% (active) with NCI-H460 lung; -24.5% (active) in the test with HOP-92 NSCLC. In addition, the growth in the test on NCI-H522 lung is -6.06% (active); in the test on A549/ATCC NSCLC, 14.5%; in the test with 786-0 renal, -69.6% (active); in the test with COLO 205 colon it was 35%; with DU-145 prostate, 17.2%; with K-562 leukemia, 2.53% (active). Also, the growth was 10.9% in the test on MALME-3M melanoma; -23.1% (active) in the test with MDA-MB-231 breast; -66% (active) in the test with RXF 393 renal; -24% (active) in the test with SF-268 CNS; -72.2% (active) in the test with SF-295 CNS; -64.7% (active) with SF-539 CNS. The growth in the test with UACC-257 melanoma is -54.7% (active); in the test with M14 melanoma, -35.9% (active).
Take `CCN(CC)c1ccc(/C=C/c2ccc3cc(C)ccc3[n+]2CC)cc1`: the growth is -1.98% (active) in the test with NCI-H23 lung; 21.4% in the test with NCI-H226 lung; 35.9% with NCI-H322M lung; 4.01% (active) in the test with HOP-62 NSCLC; -48.4% (active) in the test with NCI-H460 lung; -17.5% (active) in the test on HOP-92 NSCLC. For the same compound, the growth with NCI-H522 lung was -27.7% (active); in the test on A549/ATCC NSCLC, 8.77% (active); with 786-0 renal it was 16.2%; with COLO 205 colon, -21.7% (active); in the test with DU-145 prostate it was 20.1%; in the test on K-562 leukemia, 6.51% (active). Moreover, the growth in the test with MALME-3M melanoma was -2.01% (active); in the test on MDA-MB-231 breast, 21.3%; in the test with RXF 393 renal, 11.8%; with SF-268 CNS it was 27.7%; in the test on SF-295 CNS, -22% (active); in the test with SF-539 CNS, 11.5%. Further, the values for the growth in the test on UACC-257 melanoma and in the test with M14 melanoma were -19% (active) and 2.07% (active), respectively.
On to `CCCCCCCCCCCCCCNC(=O)Nc1ccc(Cl)c(Cl)c1`, for which the growth in the test with NCI-H23 lung was -0.614% (active); with NCI-H226 lung, 18.5%; in the test with NCI-H322M lung it was 108%; in the test on HOP-62 NSCLC it was 56.6%; in the test on NCI-H460 lung it was 86.6%; with HOP-92 NSCLC, 9.28% (active). The growth is -7% (active) in the test with NCI-H522 lung; 77.8% in the test on A549/ATCC NSCLC; 12.3% in the test with 786-0 renal; 31.7% in the test with COLO 205 colon; 40.1% in the test with DU-145 prostate; 100% in the test on K-562 leukemia. Moreover, the growth is 22.2% in the test with MALME-3M melanoma; 27.7% in the test on MDA-MB-231 breast; 24.4% with RXF 393 renal; 46% with SF-268 CNS; 18.6% with SF-295 CNS; 51.1% with SF-539 CNS. The growth was 41.4% in the test with UACC-257 melanoma and 49.2% with M14 melanoma.
In the case of `O=C(CSc1nc2ccc([N+](=O)[O-])cc2[nH]1)Nc1ccc(F)c(Cl)c1`, the growth in the test with NCI-H23 lung was -7.69% (active); with NCI-H226 lung it was 7.74% (active); in the test with NCI-H322M lung it was 37.1%; in the test on HOP-62 NSCLC, 35%; in the test on NCI-H460 lung, 11.1%; in the test with HOP-92 NSCLC, -36.9% (active). Further, the growth with NCI-H522 lung is -3.92% (active); in the test with A549/ATCC NSCLC, 23.4%; in the test on 786-0 renal, 21.9%; in the test with COLO 205 colon it was 24.7%; with DU-145 prostate it was 32.2%; in the test with K-562 leukemia, 11.9%. Also, the growth is -5.67% (active) in the test on MALME-3M melanoma; 30.8% with MDA-MB-231 breast; 29.7% with RXF 393 renal; 23.8% in the test on SF-268 CNS; 18.1% in the test with SF-295 CNS; 35% with SF-539 CNS. The growth in the test with UACC-257 melanoma was 10.5%; in the test on M14 melanoma it was 25.4%.
As to `Cc1cc(N2CCCCCC2)nc(N2CCN(CC(=O)Nc3ccc4c(ccn4Cc4ccccc4)c3)CC2)n1`, the growth is 48.3% in the test on NCI-H23 lung; 53.5% with NCI-H226 lung; 80.7% in the test on NCI-H322M lung; 54.1% in the test on HOP-62 NSCLC; 36.7% with NCI-H460 lung; 8.3% (active) with HOP-92 NSCLC. In addition, the growth was 55% with NCI-H522 lung; 46.8% in the test on A549/ATCC NSCLC; 39% in the test with 786-0 renal; 31.2% with COLO 205 colon; 70.7% with DU-145 prostate; 12.1% with K-562 leukemia. For the same compound, the growth with MALME-3M melanoma is 50.9%; in the test with MDA-MB-231 breast, 54.6%; with RXF 393 renal, 6.02% (active); with SF-268 CNS, 71.2%; with SF-295 CNS, 20.4%; with SF-539 CNS, 55.7%. The figures for the growth with UACC-257 melanoma and with M14 melanoma were 61.3% and 15.6%, respectively.
On to `CC(C)C1=NOC(=O)C1=Cc1cn(-c2ccco2)nc1-c1ccccc1`, for which the growth in the test on NCI-H23 lung was 96.6%; in the test with NCI-H226 lung, 102%; with NCI-H322M lung, 102%; in the test on HOP-62 NSCLC, 79.1%; in the test on NCI-H460 lung it was 93.8%; in the test with HOP-92 NSCLC it was 94.1%. The growth with NCI-H522 lung was 84.8%; in the test with A549/ATCC NSCLC, 99.2%; in the test with 786-0 renal, 89.1%; in the test with COLO 205 colon, 103%; in the test with DU-145 prostate, 94.6%; in the test with K-562 leukemia it was 62.1%. Further, the growth in the test with MALME-3M melanoma is 104%; with MDA-MB-231 breast it was 92%; in the test with RXF 393 renal it was 80.6%; in the test with SF-268 CNS, 90.5%; with SF-295 CNS, 99.2%; with SF-539 CNS, 99.9%. Also, the growth with UACC-257 melanoma is 106%; with M14 melanoma it was 85.6%.
With `O=C1Nc2ccccc2/C1=C/C(=O)c1ccc(N2CCCC2)cc1`, the growth in the test with NCI-H23 lung is 31.8%; with NCI-H226 lung it was 73.4%; in the test with NCI-H322M lung, 81.8%; with HOP-62 NSCLC it was 33.4%; in the test on NCI-H460 lung, 9.75% (active); with HOP-92 NSCLC, 40.4%. Further, the growth in the test on NCI-H522 lung was -2.44% (active); with A549/ATCC NSCLC, 54.4%; in the test on 786-0 renal it was 100%; with COLO 205 colon it was 8.29% (active); in the test on DU-145 prostate, 12.3%; in the test with K-562 leukemia, 14.3%. Besides, the growth with MALME-3M melanoma is 39.3%; with MDA-MB-231 breast, 47.2%; in the test on RXF 393 renal it was 20.6%; with SF-268 CNS, 21.9%; in the test with SF-295 CNS it was 68.8%; in the test with SF-539 CNS it was 4.58% (active). Besides, the figures for the growth in the test on UACC-257 melanoma and in the test with M14 melanoma were 78.1% and 108%, respectively.
